# Assay results from PubChem BioAssay (NCI).
# About 83,000 compounds went through this panel and 20% of them were active in at least one assay; those are over-represented in the sample as a whole.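 The test compound was applied at a single concentration to cells in 96-well plates for 48 hours, and percent growth was recorded.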 Values without a mark were called inactive. The source made the active and inactive calls. How the source made its calls: active means growth percent below 10; inactive means the rest.
# System: HOP-62 NSCLC
# Test: NCI-60 one-dose screen, 48 h (100 = growth as untreated, 0 = no growth, -100 = all killed)
# Conditions: 10 µM unless noted
row,SMILES,growth
1,COc1cc(CNC(=O)C[C@H](C)CCC=C(C)C)ccc1OCc1cn(-c2ccc(Br)cc2)nn1,65.1%
2,N#CC1=C(c2cccs2)Nc2c(c(-c3ccccc3)nn2-c2ccccc2)C12C(=O)Nc1ccccc12 (stereo unspecified),-20% (active)
3,N#Cc1c(-c2ccc(F)cc2)nc(SCc2ccc(F)cc2)nc1N1CCNCC1,-65.4% (active)
4,COc1cc(NC(=O)CSc2nnc(-c3ccc(-c4nc5ccc(Cl)cc5[nH]4)cc3)o2)cc(OC)c1OC,65.9%
5,CN(C)c1nc(NCCNS(=O)(=O)c2ccc(C(=O)/C=C/c3ccc(C(F)(F)F)cc3)cc2)nc(N2CCOCC2)n1,80.1%
6,COc1cc(CNC(=O)C[C@H](C)CCC=C(C)C)ccc1OCc1cn(-c2ccc(Cl)cc2Cl)nn1,11.3%
7,O=C(N=Nc1c(O)[nH]c2ccc(Cl)cc12)c1ccc2nc(-c3ccc(Cl)cc3)[nH]c2c1,-37.9% (active)
8,CC1=C(C(=O)OCc2ccccc2)C(c2ccc(N(C)C)cc2)n2c(nc3ccccc32)N1 (stereo unspecified),83.6%
9,Cn1cc(-c2cc(N)n3nc(-c4c[nH]c5ccc(F)cc45)cc3n2)c2cc(Br)cnc21,71.1%
10,CCCCC[C@@H]1C/C=C(\C)[C@@H](O)C(C)(C)C(=O)[C@@H](C)/C=C(\C)[C@@H]2C[C@H](O)C[C@](O)(CC(=O)O1)O2,68.7%
11,COc1ccc2c(c1)c(-c1cc(N)n3nc(-c4c[nH]c5ccccc45)cc3n1)cn2C,-71.5% (active)
12,COc1ccccc1NC(=O)N/N=C/c1c[nH]c2ccccc12,47.6%
13,CC[C@]12C=CCN3CC[C@@]4(c5ccc(OC)cc5N(C)[C@H]4[C@@](O)(C(=O)OC)[C@@H]1OC(=O)CCCC[P+](c1ccc(F)cc1)(c1ccc(F)cc1)c1ccc(F)cc1)[C@@H]32,50.9%
14,Cc1ccc(Cl)cc1NC(=O)Nc1nc2ccc([N+](=O)[O-])cc2s1,-68.1% (active)
15,Nc1nnc(CS(=O)(=O)c2ccccc2)s1,102%
16,N#CC1=C(c2cccs2)Nc2c(c(-c3ccccc3)nn2-c2ccccc2)C12C(=O)Nc1ccc(Br)cc12 (stereo unspecified),-75.2% (active)
17,N#Cc1ccc(C(=O)CSc2nc3c(c(Nc4ccc(S(N)(=O)=O)cc4)n2)CCC3)cc1,1.39% (active)
18,Cc1cccc(-c2ccccc2Oc2ccc3nnc(Cl)n3n2)c1,114%
19,COC(=O)c1cc(C(=O)CBr)n2c1ccc1c3ccccc3ccc12,48.9%

row,SMILES,growth
1,O=C(Cn1c(/C=C/c2ccc([N+](=O)[O-])cc2)nc2ccccc2c1=O)Nc1ccccc1,49%
2,CC(C)C[C@H](NC(=O)CNC(=O)C[C@H]1O[C@@H]2OC3(C)CC[C@H]4[C@H](C)CC[C@@H]([C@H]1C)[C@@]24O3)B(O)O,-3.39% (active)
3,COc1ccccc1/C=C/c1cccc(NC(=S)NCCCCN(C)C)c1,-51.1% (active)
4,CCCn1c(NC(=O)c2cccc(C(N)=O)c2)nc2cc(CN3CCCCC3)ccc21,95.8%
5,Fc1cccc(CNc2nc(SCCN3CCOCC3)nc3c2cnn3CC(Cl)c2ccc(Br)cc2)c1 (stereo unspecified),44.9%
6,COc1ccc(NC(=O)Nc2nc3ccc([N+](=O)[O-])cc3s2)cc1,25.4%
7,O=C1c2cccc3c(N4CCN(c5ccccc5)CC4)ccc(c23)C(=O)N1c1cccc(-c2nn(-c3ccccc3)cc2-c2nc3ccccc3s2)c1,110%
8,Clc1ccccc1Nc1nnc(-c2c[nH]c3ccccc23)o1,27.2%
9,Nc1nnc(-c2cncc(Br)c2)c(-c2c[nH]c3ccc(Br)cc23)n1,72.7%
10,O=C(CSc1nc2ccccc2c(=O)[nH]1)NNC(=O)c1ccccc1Cl,115%
11,COc1c2c(c(Br)c3c1C(CCc1ccccc1)N(C)CC3)OCO2 (stereo unspecified),68.2%
12,Cn1cc(-c2cc3nc(-c4c[nH]c5ccccc45)cc(N)n3n2)c2ccccc21,-68.2% (active)
13,O=C(/C=C1\C(=O)N(Cc2ccccc2)c2ccccc21)c1cc2ccccc2oc1=O,102%
14,O=c1ccc(Cn2c(C(F)(F)F)cc3c(Cl)ncnc32)c[nH]1,94.7%
15,O=C1CC(c2ccc(I)cc2)OC2C=Cc3ccccc3C12 (stereo unspecified),98.7%
16,COC(=O)c1c(C(=O)OC)c2ccc3c4ccccc4ccc3n2c1C(=O)OC,110%
17,O=C(N/N=C/c1occc1Br)c1[nH]c2ccc(Br)cc2c1-c1ccccc1,-69.1% (active)
18,Cn1cc(-c2cc(N)n3nc(-c4c[nH]c5ccccc45)cc3n2)c2cc(Br)ccc21,-76.9% (active)
19,Cc1ccc2c(c1)/C(=C/C(=O)c1cc3ccccc3oc1=O)C(=O)N2,89.4%

# System: NCI-H460 lung
# Test: as above
# Conditions: 10 µM unless noted
row,SMILES,growth
1,COc1cc(CNC(=O)C[C@H](C)CCC=C(C)C)ccc1OCc1cn(-c2ccc(Br)cc2)nn1,74.2%
2,N#CC1=C(c2cccs2)Nc2c(c(-c3ccccc3)nn2-c2ccccc2)C12C(=O)Nc1ccccc12 (stereo unspecified),5.58% (active)
3,N#Cc1c(-c2ccc(F)cc2)nc(SCc2ccc(F)cc2)nc1N1CCNCC1,-85.1% (active)
4,COc1cc(NC(=O)CSc2nnc(-c3ccc(-c4nc5ccc(Cl)cc5[nH]4)cc3)o2)cc(OC)c1OC,29%
5,CN(C)c1nc(NCCNS(=O)(=O)c2ccc(C(=O)/C=C/c3ccc(C(F)(F)F)cc3)cc2)nc(N2CCOCC2)n1,28.8%
6,COc1cc(CNC(=O)C[C@H](C)CCC=C(C)C)ccc1OCc1cn(-c2ccc(Cl)cc2Cl)nn1,75.1%
7,O=C(N=Nc1c(O)[nH]c2ccc(Cl)cc12)c1ccc2nc(-c3ccc(Cl)cc3)[nH]c2c1,11.8%
8,CC1=C(C(=O)OCc2ccccc2)C(c2ccc(N(C)C)cc2)n2c(nc3ccccc32)N1 (stereo unspecified),99.8%
9,Cn1cc(-c2cc(N)n3nc(-c4c[nH]c5ccc(F)cc45)cc3n2)c2cc(Br)cnc21,57.5%
10,CCCCC[C@@H]1C/C=C(\C)[C@@H](O)C(C)(C)C(=O)[C@@H](C)/C=C(\C)[C@@H]2C[C@H](O)C[C@](O)(CC(=O)O1)O2,49.6%
11,COc1ccc2c(c1)c(-c1cc(N)n3nc(-c4c[nH]c5ccccc45)cc3n1)cn2C,-69.7% (active)
12,COc1ccccc1NC(=O)N/N=C/c1c[nH]c2ccccc12,14.1%
13,CC[C@]12C=CCN3CC[C@@]4(c5ccc(OC)cc5N(C)[C@H]4[C@@](O)(C(=O)OC)[C@@H]1OC(=O)CCCC[P+](c1ccc(F)cc1)(c1ccc(F)cc1)c1ccc(F)cc1)[C@@H]32,20.3%
14,Cc1ccc(Cl)cc1NC(=O)Nc1nc2ccc([N+](=O)[O-])cc2s1,-41.5% (active)
15,Nc1nnc(CS(=O)(=O)c2ccccc2)s1,114%
16,N#CC1=C(c2cccs2)Nc2c(c(-c3ccccc3)nn2-c2ccccc2)C12C(=O)Nc1ccc(Br)cc12 (stereo unspecified),-46.7% (active)
17,N#Cc1ccc(C(=O)CSc2nc3c(c(Nc4ccc(S(N)(=O)=O)cc4)n2)CCC3)cc1,39.6%
18,Cc1cccc(-c2ccccc2Oc2ccc3nnc(Cl)n3n2)c1,109%
19,COC(=O)c1cc(C(=O)CBr)n2c1ccc1c3ccccc3ccc12,39.4%

row,SMILES,growth
1,O=C(Cn1c(/C=C/c2ccc([N+](=O)[O-])cc2)nc2ccccc2c1=O)Nc1ccccc1,52.5%
2,CC(C)C[C@H](NC(=O)CNC(=O)C[C@H]1O[C@@H]2OC3(C)CC[C@H]4[C@H](C)CC[C@@H]([C@H]1C)[C@@]24O3)B(O)O,9.47% (active)
3,COc1ccccc1/C=C/c1cccc(NC(=S)NCCCCN(C)C)c1,-74.2% (active)
4,CCCn1c(NC(=O)c2cccc(C(N)=O)c2)nc2cc(CN3CCCCC3)ccc21,101%
5,Fc1cccc(CNc2nc(SCCN3CCOCC3)nc3c2cnn3CC(Cl)c2ccc(Br)cc2)c1 (stereo unspecified),7.02% (active)
6,COc1ccc(NC(=O)Nc2nc3ccc([N+](=O)[O-])cc3s2)cc1,3.86% (active)
7,O=C1c2cccc3c(N4CCN(c5ccccc5)CC4)ccc(c23)C(=O)N1c1cccc(-c2nn(-c3ccccc3)cc2-c2nc3ccccc3s2)c1,110%
8,Clc1ccccc1Nc1nnc(-c2c[nH]c3ccccc23)o1,16%
9,Nc1nnc(-c2cncc(Br)c2)c(-c2c[nH]c3ccc(Br)cc23)n1,39.6%
10,O=C(CSc1nc2ccccc2c(=O)[nH]1)NNC(=O)c1ccccc1Cl,106%
11,COc1c2c(c(Br)c3c1C(CCc1ccccc1)N(C)CC3)OCO2 (stereo unspecified),23.5%
12,Cn1cc(-c2cc3nc(-c4c[nH]c5ccccc45)cc(N)n3n2)c2ccccc21,-75.5% (active)
13,O=C(/C=C1\C(=O)N(Cc2ccccc2)c2ccccc21)c1cc2ccccc2oc1=O,103%
14,O=c1ccc(Cn2c(C(F)(F)F)cc3c(Cl)ncnc32)c[nH]1,32.5%
15,O=C1CC(c2ccc(I)cc2)OC2C=Cc3ccccc3C12 (stereo unspecified),108%
16,COC(=O)c1c(C(=O)OC)c2ccc3c4ccccc4ccc3n2c1C(=O)OC,111%
17,O=C(N/N=C/c1occc1Br)c1[nH]c2ccc(Br)cc2c1-c1ccccc1,-86.2% (active)
18,Cn1cc(-c2cc(N)n3nc(-c4c[nH]c5ccccc45)cc3n2)c2cc(Br)ccc21,-59% (active)
19,Cc1ccc2c(c1)/C(=C/C(=O)c1cc3ccccc3oc1=O)C(=O)N2,97%
